# Measurements: PubChem BioAssay (NCI)
# Compounds without any hit were thinned out: in the full panel of roughly 83,000, 20% have a hit.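 Interpretation: 100, growth as untreated; towards 0, rising growth inhibition; 0, no net growth; 0 to -100, cell death. Compounds scoring below 10 were considered active.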 Values without a mark were called inactive. Activity calls are given as the source filed them.
# Test system: HL-60(TB) leukemia
# Assay: NCI-60 one-dose screen, 48 h (100 = growth as untreated, 0 = no growth, -100 = all killed)
# Conditions: 10 µM unless noted
row,SMILES,growth
1,[O-][N+](=Nc1cccc(Cl)c1)c1cccc(Cl)c1,132%
2,CCc1cccc(CC)c1N1C(=O)C=CC1=O,-7.6% (active)
3,O=C(/C=C(O)/C=C/c1cccc2[nH]ccc12)/C=C/c1cccc2[nH]ccc12,39.4%
4,O=[N+]([O-])c1ccc(-c2nc(Cl)c3c(n2)CCCC3)o1,93.8%
5,CCc1nc2cc(/C=C/C(=O)NO)c(F)cc2c(=O)n1CCc1ccccc1,-8.55% (active)
6,C=C1C(=O)O[C@H]2[C@H]1CC/C(COC(=O)/C=C/c1c[nH]c3ccccc13)=C\CC[C@@]1(C)O[C@@H]21,-18.7% (active)
7,COc1cc2ncnc(Nc3ccc(S(=O)(=O)Nc4cc(C)on4)cc3)c2cc1OCCCN1CCOCC1,101%
8,COc1cc(C(=O)N/N=C/c2ccc(N(C)C)cc2)cc(OC)c1OC,-20% (active)
9,C#CC#CC#CC#CC#CC#CC#CC#CCC1OC[C@H](COC(=O)O[C@@H](C(=O)O[C@H]2C[C@@]3(O)[C@@H](OC(=O)c4ccccc4)[C@@H]4[C@]5(OC(C)=O)CO[C@@H]5C[C@H](O)[C@@]4(C)C(=O)[C@H](OC(C)=O)C(=C2C)C3(C)C)[C@@H](NC(=O)c2ccccc2)c2ccccc2)O1 (stereo not given in full),8.1% (active)
10,O=C1c2c[n+](Cc3ccccc3)ccc2-c2nc3ccccc3c3ccnc1c23,-29.6% (active)
11,CCOc1ccc(Cc2nccc3cc(OCC)c(OCC)cc23)cc1OCC,10.5%
12,CSC[C@H](NC(=O)COc1cccc2cnccc12)C(=O)NC(Cc1ccccc1)C(O)C(=O)N1CSC[C@H]1C(=O)NC(C)(C)C (stereo not given in full),140%
13,N#CCCN1C/C(=C/c2ccc(Cl)cc2)C(=O)/C(=C/c2ccc(Cl)cc2)C1,-16.5% (active)
14,CN(C)Cc1cccs1,104%
15,CCOc1nc(-c2ccccc2)cc2c(O)c(C(=O)N/N=C/c3ccc(OC)cc3)[nH]c(=O)c12,65.1%
16,CCCOC(=O)N[C@H]1CCc2c(Cl)c(OC)c(OC)c(OC)c2-c2ccc(SC)c(=O)cc21,-36% (active)
17,C/C(Cc1ccc(Cl)cc1)=C(\c1ccc(OCCN2CCCCCC2)cc1)c1ccc(OC(=O)Cc2ccccc2)cc1,15.8%
18,Oc1ccc(-c2nn(-c3ccccc3)cc2-c2nc3ccccc3s2)cc1,104%
19,O=C(/C=C/c1ccc(Br)cc1)c1ccc(-n2cc(CN3CCN(c4cc5c(cc4F)c(=O)c(C(=O)O)cn5C4CC4)CC3)nn2)cc1,94.3%
20,O=C(Nc1ccc(Cl)c(Cl)c1)OCc1ccco1,32.1%

row,SMILES,growth
1,COc1cc2c(cc1O)CC[C@@H]1C2CC[C@@]2(C)C1CC[C@@H]2O (stereo not given in full),-3.13% (active)
2,CCN(CC)S(=O)(=O)c1ccc(S(=O)(=O)N2CCC[C@@H](C(=O)N3CCN(C(=O)OC(C)(C)C)CC3)C2)cc1,70.5%
3,Cc1ccc(-c2nc(SCC(=O)N3CCN(c4cc5c(cc4F)c(=O)c(C(=O)O)cn5C4CC4)CC3)nc(Cl)c2C#N)cc1,101%
4,COc1ccc(S(=O)(=O)NCCCNc2cc(-c3c(-c4cccc(OC)c4)nc4sccn34)ccn2)cc1,32.7%
5,CCSc1oc(-c2ccccc2)nc1[P+](c1ccccc1)(c1ccccc1)c1ccccc1,-35.1% (active)
6,COc1ccc(-c2cc(/C=C/C(=O)c3cc(OC)c(OC)c(OC)c3)[nH]n2)cc1OC,-22.9% (active)
7,O=C(CN1CCOCC1)Nc1ccc(Cn2nnc3c2C(=O)c2nnn(Cc4ccc(NC(=O)CN5CCOCC5)cc4)c2C3=O)cc1,-39.1% (active)
8,O=C(Nc1ccc(F)cc1)c1c(NC(=O)C(F)(F)F)sc2c1CCCCC2,17.1%
9,O=C1/C(=C/c2ccc(F)cc2)CN(C(=O)CCN2CCC(=NO)CC2)C/C1=C\c1ccc(F)cc1,-8.33% (active)
10,CC(C)OC(=O)OCOP(=O)(OCOC(=O)OC(C)C)C1CCCN(O)C1=O (stereo not given),6.5% (active)
11,CCOC(=O)c1ccc2nc(-c3c(C)nn(-c4ccccc4)c3N3CCOCC3)[nH]c2c1,95.4%
12,O=C(O)CN1C(=O)C=CC1=O,96.9%
13,COc1cccc(/C(C)=N/NC(=O)CSc2nc3ccccc3c(=O)n2CCc2ccc(S(N)(=O)=O)cc2)c1,58.5%
14,CC(C)CC(NC(=O)C(CCCN=C(N)N)NC(=O)OCc1ccccc1)C(=O)NC(CNC(=O)/C=C/c1ccccc1)C(C)C (stereo not given),102%
15,O=C1OCC2=C1C(c1cccc(Br)c1)c1cc3c(cc1N2CCO)CCC3 (stereo not given),-25.5% (active)
16,CCN(CCO)CCNc1ccc(C)c2sc3cc(OC)ccc3c(=O)c12,67.5%
17,O=c1n(Cc2ccc3ccccc3c2)ccn1Cc1ccc2ccccc2c1,103%
18,CCCCCCN1CSC(=S)N(CCCCCC)C1,112%
19,O=C(CN1CCN(c2cc3c(cc2F)c(=O)c(C(=O)O)cn3C2CC2)CC1)Nc1cc(=O)[nH]c(=O)[nH]1,103%
20,Fc1ccc(C(c2ccc(F)cc2)C(Cl)Cl)cc1,85.7%
